Compounds with a hit are over-represented: about 3.7% of the library has one in this group of screens.
PTAP-TSG101 blk = inhibitors of HIV-1 PTAP binding to human TSG101, validation; 44,000 tested, under 10 active; Q99816; Potency, µM (top dose mostly 115 µM), hits mostly inhibitors; Fluorescence polarization, FITC-PTAP peptide/Tsg101, 20 min; AID 1347069; also: potency is read from the fitted curve at half-maximal effect; 0% is about no effect
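Steps: Tsg101 binding domain (10 uM final) in HEPES pH 7.5/NaCl/Tween 20/EDTA/TCEP; add compound; add FITC-PTAP peptide (50 nM final); incubate 20 min r.t.; read polarization.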
GALK inh = GALK (human) enzyme inhibition | recombinant GALK, Kinase-Glo ATP luminescence, 1 h | Potency, µM (titrated, usually from 57.5 µM), inactives show at the top dose activity, negative = inhibition, most hits filed as inhibitors | 44,000 tested, under 10 active;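 also: plate controls were full GALK reaction for no effect and reaction lacking GALK for full effect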
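Compounds were pinned into ATP buffer, then GALK-galactose mix was added (final 5 nM enzyme, 35 uM ATP, 100 uM galactose, pH 8.0). After 1 h at room temperature, Kinase-Glo Plus was added and luminescence read.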
DRV1 agonist = agonists of human resolvin D1 receptor DRV1 (GPR32); O75388; CHO-K1 GPR32 beta-arrestin PathHunter luminescence, 90 min; zero percent set by DMSO-only wells; 48,000 tested, 2.5% active; AID 1346428; activation, % at 76.9 µM;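 active = activation of at least 60% and not above a set upper limit, about 1 call in 100 departs from these limits; inconclusive = activation of 40% to 60%, or above that upper limit; inactive = activation under 40%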; also: 0% is about no effect
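Engineered CHO-K1 line co-expressing GPR32-ProLink and EA-beta-arrestin. Compound treatment lasted 90 min at 37 °C. Luminescence was recorded after 1 h with substrate at ambient temperature, relative to DMSO basal wells.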
B2AR arrestin ag = ADRB2 beta-arrestin recruitment | HTLA Tango cells, beta-arrestin recruitment, luciferase luminescence, 18 h | P07550 | 44,000 tested, under 10 active | Potency, µM (highest dose often 46.1 µM), most hits filed as activators;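 also: potency is read from the fitted curve at half-maximal effect; 0% = DMSO and full agonism = EC100 isoproterenol or metaproterenol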
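Tango cell line, 1% FBS DMEM; cpd titration up to 46 microM; 18 hr, 37 degrees C, 5% CO2. Luciferin/ATP substrate mix added, 15 min RT, luminescence. %Activity, CRC fitting, curve-class categorization.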
FH mod = Identification of activators of human fumarate hydratase by quantitative high-throughput screening; Potency, µM (top dose mostly 79.9 µM), for inactives: at the top dose activity change, negative = inhibition, actives largely listed as inhibitors; 54,000 tested, 0.22% active; Fumarate hydratase, mitochondrial (Homo sapiens), P07954; FH coupled MDH/diaphorase resazurin fluorescence, 15 min; also: potency is read from the fitted curve at half-maximal effect; % is scaled to controls: 0 for no effect and ±100 for the full control effect; the screen sought activators but most active calls are inhibition curves; nearly all actives have a fitted effect of over 45% in size
Target sequence (P07954 whole entry, looked up): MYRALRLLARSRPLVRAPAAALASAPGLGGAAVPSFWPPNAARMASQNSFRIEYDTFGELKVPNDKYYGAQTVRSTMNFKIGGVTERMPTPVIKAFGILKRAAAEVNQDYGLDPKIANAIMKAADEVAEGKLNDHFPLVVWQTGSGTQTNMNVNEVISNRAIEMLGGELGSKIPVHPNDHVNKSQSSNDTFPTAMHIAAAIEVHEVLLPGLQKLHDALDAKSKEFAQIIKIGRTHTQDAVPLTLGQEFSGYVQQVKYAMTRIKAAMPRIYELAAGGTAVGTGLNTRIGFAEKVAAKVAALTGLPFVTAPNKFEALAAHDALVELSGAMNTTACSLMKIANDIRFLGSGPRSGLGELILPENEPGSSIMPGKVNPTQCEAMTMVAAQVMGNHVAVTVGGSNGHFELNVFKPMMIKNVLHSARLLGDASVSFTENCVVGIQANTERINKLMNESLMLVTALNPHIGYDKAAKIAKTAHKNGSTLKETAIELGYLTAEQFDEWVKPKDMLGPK
NTMT1 inhibitor = NTMT1 methyltransferase inhibition; 59,000 tested, 2.5% active; Potency, µM (top dose mostly 114 µM), for inactives: top-dose activity change, negative = inhibition, actives largely listed as inhibitors; Q9BV86; NTMT1 MTase-Glo SAH luminescence, purified enzyme;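 also: potency is read from the fitted curve at half-maximal effect; plate controls were DMSO vehicle for no effect and no enzyme for full effect; nearly all actives have a fitted effect of over 65% in size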
Starred values were filed as active, the others as inactive; i = inactive; ? = inconclusive; . = not tested or not shown; ! = not active in a repeat; [ ] = another dose, or the depositor's remark. Unless noted, calls follow the shape of the dose curve; as a rule, active = well fitted curve in the direction sought with a large enough effect; inconclusive = small, poorly fitted or top-dose-only effect, or another doubt; inactive = no such curve, though single readings can be large; an effect the other way counts as inactive or inconclusive.

SMILES	PTAP-TSG101 blk	GALK inh	DRV1 agonist	B2AR arrestin ag	FH mod	NTMT1 inhibitor
Cc1ccc(NC(=O)CSc2nc(-c3cccs3)nc3cc(=O)[nH]n23)cc1	i	-6%	99*	i	.	.
CC(C)c1ccccc1NC(=O)CSc1nnc(COc2ccccc2Cl)o1	i	1%	87*	i	2%	14%
COCCCNc1nc(NCc2ccc(C)cc2)c2cnn(C)c2n1	i	1%	69*	i	6%	3%
Cc1ccc(-n2ncc3c(Nc4ccc5c(c4)OCCO5)ncnc32)cc1Cl	i	0%	1	i	-6%	3%
Cn1c(=O)n(C)c2cc(N3CCCCC3)c(NC(=O)c3c(F)cccc3F)cc21	i	1%	118*	i	.	.
Fc1cnc(-c2ccccc2C(F)F)nc1NCC1CCN(c2cnccn2)CC1	.	.	.	.	.	-1%
COc1ccccc1N1CCN(C(=O)c2cn(CC(C)C)c(=O)c3c2c2ccccc2n3C)CC1	i	7%	-30	i	-14%	?
CN1CCN(Cc2ccc(-c3cnc4[nH]cc(-c5ccc6[nH]ccc6c5)c4c3)cc2)CC1	.	.	.	.	-25%	20µM*
COc1cc(/C=C(\C#N)C(=O)c2ccc(O)c(O)c2)cc(I)c1O	.	.	-20	.	7.9µM*	.
Oc1c(C(c2ccccc2Cl)N2CCN(Cc3ccccc3)CC2)sc2nc(-c3ccco3)nn12 (centres undefined)	i	-4%	94*	i	-23%	5%
O=C(Nc1cnccc1Cl)N1CCN(Cc2ccc3c(c2)OC(F)(F)O3)CC1	.	.	.	.	.	2%
CC(C)NC(=O)C1CCC(n2c(NC(=O)c3ccc(F)cc3)nc3ccc(CN4CCC(C(C)(C)O)CC4)cc32)CC1 (centres undefined)	.	.	.	.	.	16%[57.5 µM]
COCCn1c(SCC(=O)Nc2ccc(F)c(Cl)c2)nc2c(oc3ccccc32)c1=O	i	-3%	9	i	-3%	79µM*
Cc1cc(C)n2ncc(C(=O)Nc3ccc(Br)cc3)c2n1	.	.	.	.	.	11%[57.5 µM]
Cc1ccc(OCCn2c(CCNC(=O)c3cccc(Cl)c3)nc3ccccc32)cc1	.	.	.	.	.	6%
Cc1nn(C)c2c1c(C(F)(F)F)cc(=O)n2CC(=O)N1CCCCC1C (centres undefined)	i	2%	80*	i	4%	7%
COC(=O)c1ccc(-c2c(NC(C)=O)sc3c2CCNC3)cc1	.	.	.	.	.	8%
COc1ccc(C(=O)Nc2ccc(NC(=O)c3cccs3)cc2)cc1OC	i	-1%	-31	i	28µM*[activator]	?
O=C(/C=C\n1cnc(-c2cc(C(F)(F)F)cc(C(F)(F)F)c2)n1)NNc1ccccn1	.	.	.	.	.	16%
CCOc1ccc(CCNC(=O)c2ccc(-c3nc(CSc4ccc(C)cc4)c(C)o3)cc2)cc1	i	-2%	-8	i	23%	10%
Cc1ccc(OCCn2c(CCNC(=O)c3ccc[nH]3)nc3ccccc32)cc1	.	.	.	.	.	1%[57.5 µM]
COc1ccc(-c2cn3nc(N4CCC(C(=O)Nc5ccc(Cl)cc5C)CC4)sc3n2)cc1	i	4%	2	i	3%	3%
O=C(NC1CCN(Cc2ccccc2)CC1)c1ccc(Cn2c(=O)c3ccccc3n(Cc3ccc(Cl)cc3)c2=O)cc1	i	-1%	5	i	0%	0%
Cc1ccc(C)c2sc(N3CCN(C(=O)c4ccco4)CC3)nc12	i	2%	88*	i	-12%	-7%
